Test results reported in PubChem BioAssay (NCATS).
Results filed as inconclusive are left out. Where a call stands in place of a potency, no number is given. Values without a mark were called inactive. Active and inactive are the calls of the source. Calls come from the whole dose curve; as a rule, active = well fitted curve in the direction sought with a large enough effect; inconclusive = small, poorly fitted or top-dose-only effect, or another doubt; inactive = no such curve, though single readings can be large; an effect the other way counts as inactive or inconclusive.

Experiments:
[1] = biological target: Rap guanine nucleotide exchange factor 3 (Homo sapiens) (UniProt O95398); assay: Confirmatory qHTS for antagonist of cAMP-regulated guanine nucleotide exchange factor 3 (EPAC1) (AID 1645880); note: nearly all actives have a fitted effect of over 55% in size; note: potency is the fitted concentration of half-maximal effect
Sequence of Rap guanine nucleotide exchange factor 3 (Homo sapiens) (O95398 whole entry, looked up): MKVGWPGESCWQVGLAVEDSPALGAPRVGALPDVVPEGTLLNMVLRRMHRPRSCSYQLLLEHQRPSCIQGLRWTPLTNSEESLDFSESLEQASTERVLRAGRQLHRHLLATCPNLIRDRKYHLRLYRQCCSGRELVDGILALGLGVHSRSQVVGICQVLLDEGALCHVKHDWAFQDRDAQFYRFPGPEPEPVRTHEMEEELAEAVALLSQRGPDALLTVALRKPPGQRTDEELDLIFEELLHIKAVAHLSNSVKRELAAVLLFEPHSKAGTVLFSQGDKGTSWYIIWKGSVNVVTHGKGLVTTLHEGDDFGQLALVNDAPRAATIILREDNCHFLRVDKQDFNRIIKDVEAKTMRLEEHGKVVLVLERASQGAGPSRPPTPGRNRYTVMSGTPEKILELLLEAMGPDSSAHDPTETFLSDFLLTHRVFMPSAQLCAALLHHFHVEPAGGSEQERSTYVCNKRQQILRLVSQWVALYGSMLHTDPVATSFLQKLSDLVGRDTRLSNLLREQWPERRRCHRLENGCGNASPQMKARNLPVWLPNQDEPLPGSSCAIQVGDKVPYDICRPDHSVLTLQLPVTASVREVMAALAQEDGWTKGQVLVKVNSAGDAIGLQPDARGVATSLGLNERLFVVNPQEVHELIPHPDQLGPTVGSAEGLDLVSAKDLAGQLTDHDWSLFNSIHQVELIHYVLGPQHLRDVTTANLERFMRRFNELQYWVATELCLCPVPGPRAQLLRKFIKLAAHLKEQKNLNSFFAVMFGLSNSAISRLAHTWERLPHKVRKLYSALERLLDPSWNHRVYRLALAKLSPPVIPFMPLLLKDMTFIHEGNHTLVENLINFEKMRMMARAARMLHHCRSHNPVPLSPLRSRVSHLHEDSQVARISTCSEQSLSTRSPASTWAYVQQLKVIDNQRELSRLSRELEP
In short: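 Nucleotide exchange uses 100 nM EPAC1, 250 nM RAP1B-BODIPY-GDP and 50 uM GDP, with compounds in a concentration-titration series. After 5 min at room temperature, fluorescence (480 nm ex/540 nm em) is read every 5 min for 30 min. Data are normalized to control ATA and DMSO.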

[2] = biological target: Rap guanine nucleotide exchange factor 3 (Homo sapiens) (UniProt O95398); assay: Confirmatory qHTS for agonist of cAMP-regulated guanine nucleotide exchange factor 3 (EPAC1) (AID 1645881); note: nearly all actives have a fitted effect of over 75% in size; note: potency is the fitted concentration of half-maximal effect;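 for activation: EPAC1 catalysed release of BODIPY-GDP from Rap1B seen as fluorescence loss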
[3] = biological target: Rap guanine nucleotide exchange factor 4 (Homo sapiens) (UniProt Q8WZA2); assay: Confirmatory qHTS for agonist of cAMP-regulated guanine nucleotide exchange factor 4 (EPAC2) (AID 1645884);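 note: nucleotide exchange releases bodipy-GDP from Rap1 and this lowers its fluorescence; nearly all actives have a fitted effect of over 65% in size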; note: potency is the fitted concentration of half-maximal effect
Sequence of Rap guanine nucleotide exchange factor 4 (Homo sapiens) (Q8WZA2 whole entry, looked up): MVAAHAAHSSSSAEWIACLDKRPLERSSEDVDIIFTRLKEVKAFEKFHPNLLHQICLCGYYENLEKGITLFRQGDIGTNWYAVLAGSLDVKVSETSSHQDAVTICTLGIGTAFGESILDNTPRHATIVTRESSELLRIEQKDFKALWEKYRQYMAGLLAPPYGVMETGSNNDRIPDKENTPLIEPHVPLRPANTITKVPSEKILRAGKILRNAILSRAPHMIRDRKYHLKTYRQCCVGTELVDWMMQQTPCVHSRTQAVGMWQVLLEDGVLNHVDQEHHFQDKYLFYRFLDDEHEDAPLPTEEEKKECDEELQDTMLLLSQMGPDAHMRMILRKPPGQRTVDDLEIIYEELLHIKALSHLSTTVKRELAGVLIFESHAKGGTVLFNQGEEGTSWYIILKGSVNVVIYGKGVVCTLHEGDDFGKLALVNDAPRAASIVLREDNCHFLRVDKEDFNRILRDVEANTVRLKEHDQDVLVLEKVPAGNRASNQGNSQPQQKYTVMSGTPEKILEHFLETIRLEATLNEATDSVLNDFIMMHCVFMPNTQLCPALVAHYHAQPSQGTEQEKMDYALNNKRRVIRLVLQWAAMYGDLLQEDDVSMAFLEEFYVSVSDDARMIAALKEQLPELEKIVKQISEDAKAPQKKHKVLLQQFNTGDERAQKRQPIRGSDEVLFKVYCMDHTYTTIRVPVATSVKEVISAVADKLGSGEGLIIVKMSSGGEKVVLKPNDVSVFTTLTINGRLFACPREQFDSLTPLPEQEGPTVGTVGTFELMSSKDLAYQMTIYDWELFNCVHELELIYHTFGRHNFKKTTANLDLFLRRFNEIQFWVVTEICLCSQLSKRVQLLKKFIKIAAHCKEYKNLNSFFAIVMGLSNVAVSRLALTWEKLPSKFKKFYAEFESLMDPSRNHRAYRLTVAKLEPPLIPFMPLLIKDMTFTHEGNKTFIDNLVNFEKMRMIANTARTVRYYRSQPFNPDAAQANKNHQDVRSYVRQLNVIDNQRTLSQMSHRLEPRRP

[4] = biological target: Rap guanine nucleotide exchange factor 4 (Homo sapiens) (UniProt Q8WZA2); assay: Confirmatory qHTS for antagonist of cAMP-regulated guanine nucleotide exchange factor 4 (EPAC2) (AID 1645885); note: nearly all actives have a fitted effect of over 25% in size; note: potency is the fitted concentration of half-maximal effect
[5] = biological target: Rap guanine nucleotide exchange factor 3 (Homo sapiens) (UniProt O95398); assay: Counterscreen qHTS for antagonist of cAMP-regulated guanine nucleotide exchange factor 3 (EPAC1) (AID 1645888);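 note: fluorescence loss as bound BODIPY-GDP is released from Rap1B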
In short: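 Rap1B-BODIPY-GDP 250 nM + GDP 50 uM; cpds 7-pt, final 9.74 nM–152 uM (activator mode) or from 7.32 nM upwards (inhibitor mode); RT; FI 480/540 nm at 5 and 30 min, then ± cAMP, reread.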

SMILES | Potency [1] | Potency [2] | Potency [3] | Potency [4] | Potency [5] | activation [3] | activity change, negative = inhibition [5] | outcome [4]
O=C(COC(=O)c1nc(Cl)ccc1Cl)c1ccccc1Cl | inactive | inactive | inactive | inactive | inactive | – | – | –
COc1ccc(S(=O)(=O)N2CCOC23CCN(S(=O)(=O)c2cc(F)ccc2F)CC3)cc1 | inactive | inactive | – | inactive | – | 4.71% [at 17.1 µM, percent relative to cAMP agonist control] | -8.89% [at 30.8 µM] | –
CC1(C(=O)NS(=O)(=O)c2ccc(F)cc2F)CCN1C(=O)C1(c2ccc(Cl)cc2)CCC1 (stereo not given) | 9.53 µM (active) | inactive | inactive | inactive | inactive | – | – | –
CCc1ccc2c(c1)C(NC(C)=O)C(=O)N2CCN1CCOCC1 (stereo not given) | 19 µM (active) | inactive | inactive | inactive | inactive | – | – | –
COc1ccc(Br)cc1CN(C)C(=O)c1ccccc1OCc1c(C)noc1C | inactive | inactive | inactive | inactive | inactive | – | – | –
Fc1cc(F)c(F)c(SCn2cc(Br)cn2)c1F | inactive | inactive | – | inactive | – | 5.6% [at 17.1 µM, percent relative to cAMP agonist control] | -7.43% [at 30.8 µM] | –
Cc1ccc(NC(=O)c2ccc(Cl)c(S(=O)(=O)N3CCc4ccccc43)c2)nc1 | inactive | inactive | inactive | inactive | inactive | – | – | –
COc1ccc(-c2onc3ccc(C(C)=O)cc23)cc1 | inactive | 79.4 µM (active) | 79.4 µM (active) | 19 µM (active) | inactive | – | – | –
Cc1ccc(-n2nc(C(=O)N(C)c3ccc(C)c(C)c3)c3c4ccccc4n(C)c3c2=O)cc1 | inactive | inactive | inactive | – | inactive | – | – | inactive [at 12.7 µM]
Cc1cc(O)c(C(=O)/C=C/c2cccc([N+](=O)[O-])c2)c(=O)o1 | 33.8 µM (active) | inactive | inactive | inactive | inactive | – | – | –
OC[C@H]1O[C@H](OCCc2ccc(O)cc2)[C@H](O)[C@@H](O)[C@@H]1O | inactive | inactive | inactive | inactive | inactive | – | – | –
Cc1ccc(S(=O)(=O)N2[C@@H](c3ccc(Br)cc3)C(C(=O)O)=CC[C@H]2c2ccc(C(C)C)cc2)cc1 | 16.9 µM (active) | inactive | inactive | inactive | inactive | – | – | –
Cc1ccc(S(=O)(=O)CC(=O)N(CCCN(C)C)c2nc3ccc(C)cc3s2)cc1 | inactive | inactive | inactive | inactive | inactive | – | – | –
COc1cc(/C=C2/C(=O)NN(c3ccc(Cl)cc3)C2=O)ccc1OC(=O)c1ccco1 | 47.8 µM (active) | inactive | inactive | inactive | inactive | – | – | –
O=S(=O)(NCc1ccco1)c1ccc(Cl)cc1Cl | inactive | inactive | – | inactive | – | 3.78% [at 17.1 µM, percent relative to cAMP agonist control] | -9.1% [at 30.8 µM] | –
CC1CC1c1ccc(/C=C(\C#N)C(=O)Nc2ccccc2Cl)o1 (stereo not given) | inactive | inactive | – | inactive | – | 3.85% [at 17.1 µM, percent relative to cAMP agonist control] | -9.3% [at 30.8 µM] | –
Cc1ccccc1C(=O)NCC(=O)N1CCN(c2ccccn2)CC1 | inactive | inactive | – | inactive | – | 9.91% [at 17.1 µM, percent relative to cAMP agonist control] | -4.53% [at 30.8 µM] | –
Cc1cc(C)c(-c2c(N)cc(Br)cc2Br)c(N)c1 | inactive | inactive | inactive | inactive | inactive | – | – | –
CSCc1cc(N(C)c2ccccc2)nc(-c2ccccc2)n1 | inactive | inactive | inactive | 6.01 µM (active) | inactive | – | – | –
COC(=O)c1ccc2c(=O)n3nc(Nc4cc(OC)ccc4OC)sc3nc2c1 | inactive | inactive | inactive | inactive | inactive | – | – | –
O=C(NCC(c1ccco1)N1CCN(c2ccccc2F)CC1)c1cccs1 (stereo not given) | inactive | inactive | – | inactive | – | 5.11% [at 17.1 µM, percent relative to cAMP agonist control] | 6.53% [at 30.8 µM] | –
COC(=O)c1[nH]c2cc(C)ccc2c1NC(=O)CN1CCCc2ccccc21 | inactive | inactive | inactive | inactive | inactive | – | – | –
COc1cc(C)cc(C(=O)C=Cc2ccccc2)c1O | inactive | inactive | – | inactive | – | 3.76% [at 17.1 µM, percent relative to cAMP agonist control] | 12.7% [at 30.8 µM] | –
Cn1cc(CNCc2cn(C)nc2-c2ccc(C3CCCCC3)cc2)cn1 | inactive | inactive | inactive | inactive | inactive | – | – | –
COc1ccc(C(C(=O)c2ccccc2)c2ccccc2)cc1 (stereo not given) | inactive | 100 µM (active) | 50.1 µM (active) | inactive | inactive | – | – | –

SMILES | Potency [1] | Potency [2] | Potency [3] | Potency [4] | Potency [5] | activation [3] | activity change, negative = inhibition [5] | outcome [4]
CC(=O)C(Sc1nnnn1-c1ccc(O)cc1)c1ccccc1 (stereo not given) | inactive | inactive | inactive | inactive | inactive | – | – | –
CCOc1ccccc1NC1c2ccccc2C(=O)N1Cc1ccco1 (stereo not given) | inactive | inactive | inactive | inactive | inactive | – | – | –
CCc1nc2ccc(C(=O)N(C)Cc3ccccc3)cn2c1N(CC)Cc1cccc(Br)c1 | inactive | inactive | – | inactive | – | 3.66% [at 17.1 µM, percent relative to cAMP agonist control] | -21% [at 30.8 µM] | –
O=C(NCc1ccccc1)c1ccc2nc(-c3ccco3)c(-c3ccco3)nc2c1 | 16.9 µM (active) | inactive | inactive | inactive | inactive | – | – | –
O=C(OCC(=O)N1CCCC1=O)c1cc(Cl)ccc1O | inactive | inactive | inactive | inactive | inactive | – | – | –
O=C(O)c1ccccc1N/N=C/C1=C(N2CCOCC2)C(=C\c2ccccc2)/CC1 | 67.5 µM (active) | inactive | inactive | inactive | inactive | – | – | –
CC1CCc2[nH]c3ccc(C(=O)N(C)CC(=O)Nc4ccccc4Br)cc3c2C1 (stereo not given) | inactive | inactive | inactive | inactive | inactive | – | – | –
Cc1ccc(S(=O)(=O)N2[C@@H](c3ccc(Br)cc3)C(C(=O)O)=CC[C@H]2c2ccc(Cl)c(Cl)c2)cc1 | 67.5 µM (active) | inactive | inactive | 33.8 µM (active) | inactive | – | – | –
CCn1c(C)nc2cc(C(=O)N/N=C(\C)c3ccccc3O)ccc21 | 7.08 µM (active) | inactive | – | inactive | – | 0.106% [at 17.1 µM, percent relative to cAMP agonist control] | -28% [at 30.8 µM] | –
OC1CCN(c2c3c(nc4cc(-c5cccc(F)c5)nn24)CCCC3)CC1 | inactive | inactive | inactive | inactive | inactive | – | – | –
Cc1cc(Nc2ccccc2)n(-c2nc3ccccc3[nH]2)n1 | inactive | inactive | – | inactive | – | 5.09% [at 17.1 µM, percent relative to cAMP agonist control] | -0.198% [at 30.8 µM] | –
COc1cc2c(cc1OC)-c1cc(NCc3ccccn3)nc(=O)n1CC2 | 37.9 µM (active) | inactive | inactive | inactive | inactive | – | – | –
CC(C)OC1(c2ccccc2)OC(=O)c2ccccc21 (stereo not given) | inactive | inactive | inactive | inactive | inactive | – | – | –
CN(C)S(=O)(=O)c1cccc(-c2nn(-c3ccccc3)cc2/C=C2\SC(=S)NC2=O)c1 | 21.3 µM (active) | inactive | inactive | 42.6 µM (active) | inactive | – | – | –
Cc1ccc(/C=C2\SC(=S)N(NS(=O)(=O)c3ccc(C)cc3)C2=O)cc1 | 39.8 µM (active) | inactive | – | inactive | – | 11.9% [at 17.1 µM, percent relative to cAMP agonist control] | -10.4% [at 30.8 µM] | –
COC(=O)c1ccc(/C=C2\CCn3c2nc2cc(C(=O)O)ccc2c3=O)cc1 | inactive | inactive | inactive | inactive | inactive | – | – | –
C=CCn1c(NC(=O)c2ccccc2Cl)c(C#N)c2nc3ccccc3nc21 | 35.5 µM (active) | inactive | – | 3.01 µM (active) | – | -3.42% [at 17.1 µM, percent relative to cAMP agonist control] | -7.8% [at 30.8 µM] | –
Cc1ccc(Cl)c2sc(N3CCN(C(=O)c4ccco4)CC3)nc12 | inactive | inactive | – | inactive | – | 3.67% [at 17.1 µM, percent relative to cAMP agonist control] | -12.9% [at 30.8 µM] | –
COCCn1cnnc1SCC(=O)Nc1sc2c(c1C#N)CCC2 | inactive | inactive | – | inactive | – | 9.93% [at 17.1 µM, percent relative to cAMP agonist control] | 9.73% [at 30.8 µM] | –
COc1cc(/C=C2\SC(=S)N(NS(=O)(=O)c3ccc(C)cc3)C2=O)ccc1O | 22.4 µM (active) | inactive | – | inactive | – | 2.55% [at 17.1 µM, percent relative to cAMP agonist control] | -2.35% [at 30.8 µM] | –
O=C(COC(=O)CSc1ccc([N+](=O)[O-])cc1)NCc1cccs1 | inactive | inactive | inactive | inactive | inactive | – | – | –
CCc1ccc(S(=O)(=O)/N=C2\C=C(Nc3cccc(C(=O)O)c3)C(=O)c3ccccc32)cc1 | 37.9 µM (active) | inactive | inactive | 0.379 µM (active) | inactive | – | – | –
COCCCN1C(=O)C(CC(=O)NCc2cccc3ccccc23)CC(C(=O)N2CCCCCC2)=C1C (stereo not given) | inactive | inactive | inactive | inactive | inactive | – | – | –
Cc1ccc(C(=O)c2coc3ccc(O)c(Cl)c23)cc1 | inactive | inactive | inactive | 84.9 µM (active) | inactive | – | – | –
COC(CNC(=O)c1ccc2c3c(onc13)-c1ccccc1C2=O)OC | inactive | 50.1 µM (active) | 100 µM (active) | inactive | inactive | – | – | –
